# Assay results reported in PubChem BioAssay AID1851 (National Center for Advancing Translational Sciences (NCATS), 2009).
# Out of some 16,000 compounds screened, about 5,700 (36%) were called active. Another 24% or so got no clear call; they are omitted. The call rests on the fitted dose curve; in most records, active means well fitted curve in the direction sought with a large enough effect; inconclusive means small, poorly fitted or top-dose-only effect, or effect the other way; inactive means no such curve, though single readings can be large or run the other way. Some of the results follow.
# Biological target: Cytochrome P450 1A2 (Homo sapiens) (UniProt P05177)
# Sequence (P05177 whole entry, looked up): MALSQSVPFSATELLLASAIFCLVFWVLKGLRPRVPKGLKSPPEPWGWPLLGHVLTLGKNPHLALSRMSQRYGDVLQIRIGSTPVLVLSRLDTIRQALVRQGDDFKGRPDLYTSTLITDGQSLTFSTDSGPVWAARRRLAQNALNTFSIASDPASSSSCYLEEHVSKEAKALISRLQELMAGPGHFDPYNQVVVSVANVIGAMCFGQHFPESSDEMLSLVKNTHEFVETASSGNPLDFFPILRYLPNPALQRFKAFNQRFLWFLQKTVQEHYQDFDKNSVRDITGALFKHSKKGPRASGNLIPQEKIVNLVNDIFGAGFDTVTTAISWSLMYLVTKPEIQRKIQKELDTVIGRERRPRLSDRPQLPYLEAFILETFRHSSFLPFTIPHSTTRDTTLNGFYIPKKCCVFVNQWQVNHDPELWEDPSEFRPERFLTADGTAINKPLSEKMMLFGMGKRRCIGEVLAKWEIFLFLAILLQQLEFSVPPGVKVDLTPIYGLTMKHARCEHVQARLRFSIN
# Assay: Cytochrome panel assay with activity outcomes
# Conditions: recombinant CYP, pro-luciferin dealkylation, luminescence, p450-cyp1a2; series mostly up to 57.1 µM; activity, negative = inhibition: at the top concentration
# On the % scale 0 is the no-effect control and ±100 the full control effect.
SMILES,"activity, negative = inhibition",AC50
c1cc(N2CCCC3(CCNCC3)C2)ccn1,-4.56% (inactive),
C=C(C)CN1CC[C@@]23c4c5ccc(O)c4O[C@H]2c2[nH]c4ccccc4c2C[C@]3(O)[C@@H]1C5,-16.9% (inactive),
CC(C)(C)c1o[nH]c(=O)c1C[C@H](N)C(=O)O,,inactive
O=C(O)[C@H]1C[C@@H]1[C@H](NP(=O)(c1ccccc1)c1ccccc1)c1ccccc1,-1.74% (inactive),
CN(C)CS/C(N)=N/[C@H](O)C(Cl)(Cl)Cl,4.09% [at 2.29 µM] (inactive),
C[C@H](N)c1cccc(Cl)c1Cl,,1.26 µM (active)
Cc1ccc(-c2nc3ccccc3c(=O)n2-c2ncccc2C)cc1,-12.2% (inactive),
NC[C@@H](O)CSP(=O)(O)O,-2.54% [at 11.4 µM] (inactive),
[N-]=[N+]=NCC(=O)c1c[nH]c(=O)[nH]c1=O,0.0946% [at 2.29 µM] (inactive),
C[C@]12CC[C@H]3c4ccc(O)cc4CC[C@@H]3[C@H]1CC[C@@H]2OC(=O)CCc1ccccc1,-13.8% [at 2.29 µM] (inactive),
NC(N)=Nc1ccc2[nH]c3c(c2c1)C[C@]1(O)[C@@H]2Cc4ccc(O)c5c4[C@]1(CCN2CC1CC1)[C@H]3O5,9.9% (inactive),
CC(C)CN1CC2(CCN(C(=O)c3ccncc3)CC2)C1,-7.67% (inactive),
COc1ccc2c(c1)CN([C@H](C)[C@@H]1CC[C@@H]3[C@H]4CC[C@H]5C[C@@H](O)CC[C@@]5(C)[C@H]4CC[C@]31C)CO2,-17.9% [at 2.29 µM] (inactive),
CCN(CC)c1ncnc2c1ncn2[C@@H]1O[C@@H](COP(=O)(O)OP(=O)(O)C(Br)(Br)P(=O)(O)O)[C@H](O)[C@@H]1O,2.91% (inactive),
N#CCCCC[N+]12CN3CN(CN(C3)C1)C2,15% [at 2.29 µM] (inactive),
Oc1ccc2c3c1O[C@H]1c4oc5ccccc5c4C[C@]4(O)[C@H](C2)N(CC2CC2)CC[C@@]314,-3.2% (inactive),
CC[C@@]1(O)C(=O)OCc2c1cc1n(c2=O)Cc2cc3c(NC(=O)CN)cccc3nc2-1,-12.3% [at 2.29 µM] (inactive),
COC(=O)NC/C=C\c1nc(CC/C=C\C(=O)O[C@H]2C[C@H]3CC(=O)O[C@@H](/C=C\CC(C)C)C[C@@H]4CC[C@H](C)[C@H](C[C@@H](OC)C[C@H](C2)O3)O4)co1,3.2% [at 11.4 µM] (inactive),
CN1CC[C@@]2(CCCN(C(=O)c3ccncc3)C2)C1,2.09% (inactive),
Nc1nc(N)c(Cn2ccnc2)c(=O)[nH]1,-19.7% [at 11.4 µM] (inactive),

SMILES,"activity, negative = inhibition",AC50
CC1=NN(c2ccc(S(=O)(=O)O)cc2C)C(=[OH+])[C@H]1N=Nc1cc(S(=O)(=O)O)ccc1C(=O)O.O.[Cr],-12.7% [at 11.4 µM] (inactive),
Oc1cccc2cccnc12,-20% [at 11.4 µM] (inactive),
CN(C)Cc1c[nH]c2ccccc12,-20.8% [at 25.6 µM] (inactive),
Cc1cc(NC(=O)CCC(=O)N2CCC3(CC2)OCCO3)no1,-14.7% (inactive),
OCc1cnc[nH]1,2.94% (inactive),
O=C(Oc1ccccc1)N1CCC2(CCCN(Cc3nccs3)C2)CC1,1.1% (inactive),
CNCCCc1ccccc1,-2.27% (inactive),
CC(=NCCN1CCOCC1)c1c(O)n(Cc2ccccc2)c(=O)[nH]c1=O,-26.8% (inactive),
O=C(C[n+]1ccc2ccccc2c1)c1ccc2ccc3ccccc3c2c1,,2.51 µM (active)
C[C@@H]1CC[C@@H]2N(C1)C[C@H]1[C@@](O)([C@H](O)C[C@]3(O)[C@H]4CC[C@H]5[C@]6(O)O[C@]4(C[C@]13O)[C@@]5(C)CC[C@@H]6O)[C@@]2(C)O,-15.8% [at 11.4 µM] (inactive),
CC[C@H](CO)NC(=O)[C@@H]1C=C2c3cccc4c3c(cn4C)C[C@@H]2N(C)C1,-14.7% (inactive),
c1ccc2c(c1)Sc1ccccc1N2C[C@H]1CN2CCC1CC2,-5.29% [at 11.4 µM] (inactive),
CC(=O)OC1N=C(c2ccccc2)c2cc(Br)ccc2N(C)C1=O (stereo not drawn),-4.73% (inactive),
N/C(=N\N=C/c1ccc(-c2ccc(O)c(C(=O)O)c2)o1)N[N+](=O)[O-],-7.3% (inactive),
O=C(O)Cc1cnc[nH]1,,inactive
Oc1ccc2c3c1O[C@H]1c4[nH]c5ccccc5c4C[C@]4(O)[C@H](C2)N(CC2CC2)CC[C@@]314,-1.2% (inactive),
O=[As](O)(O)c1ccc(N=Nc2ccc(O)cc2)cc1,-14.5% [at 11.4 µM] (inactive),
NS(=O)(=O)c1ccc(-c2ccc([As](=O)(O)O)cc2)cc1,-0.225% [at 11.4 µM] (inactive),
C[C@@]12CC[C@H]3[C@@H](CCC4=C(O)C(=O)CC[C@]43C)[C@H]1CCC2=O,-8.41% (inactive),
C[C@H](CN(C)C)C(C#N)(c1ccccc1)c1ccccc1,-3.45% [at 2.29 µM] (inactive),

SMILES,"activity, negative = inhibition",AC50
C[C@@H]1O[C@H](OC2[C@@H](O)[C@H](O)C(O)[C@H](O)[C@H]2O)[C@@H](N)C[C@@H]1N=C(N)C(=O)O (stereo partly drawn),1.22% [at 2.29 µM] (inactive),
CCC(=Nc1cc(OC)ccc1OC)c1c(O)[nH]c(=O)[nH]c1=O,,14.1 µM (active)
C/C(=N\OC(=O)NC(C)C)c1sc(-c2ccc(Cl)cc2)nc1C,,1.12 µM (active)
C[C@H](N)[C@@H](O)c1ccccc1,,inactive
Clc1cccc(N2CCNCC2)c1,,15.8 µM (active)
COc1ccc(C[C@H]2c3cc(OC)c(OC)cc3CCN2C)cc1OC,-15.9% [at 25.6 µM] (inactive),
O=C(Nc1ccc(Cl)cc1C(=O)c1ccccc1)c1ccco1,,2.51 µM (active)
CC[C@@H](CO)NC(=O)[C@H]1C=C2c3cccc4c3c(cn4C)C[C@H]2N(C)C1,,15.8 µM (active)
CCC1=C(C[C@H]2NCCc3ccccc32)C[C@@H]2c3cc(OC)c(OC)cc3CCN2C1,-7.08% [at 11.4 µM] (inactive),
Clc1ccccc1-c1cncnc1NCCc1cnc[nH]1,,1.58 µM (active)
O=C(c1cc(=O)[nH]c2ccc(Br)cc12)N1CCC2(CC1)OCCO2,7.44% (inactive),
CN1CCN(c2ccc([N+](=O)[O-])c(N/N=C3\CN4CCC3CC4)c2)CC1,-11.9% (inactive),
CCCCc1ccc(-c2nc(NC(=O)C3C4CCC(O4)C3C(=O)O)sc2C)cc1 (stereo not drawn),,15.8 µM (active)
CCOC(=O)Cn1cc(C(=O)c2ccccc2F)c2ccccc21,,3.55 µM (active)
C[C@H](Br)CN(C[C@H](C)Br)c1ccc2c(c1)Cc1ccccc1-2,,3.16 µM (active)
N[C@@H]1C[C@H]1c1ccccc1,,15.8 µM (active)
C=CCN1C[C@@H](C)N([C@H](c2ccc(C(=O)N(CC)CC)cc2)c2cccc(OC)c2)C[C@H]1C,-7.59% (inactive),
CC[C@@H](CO)Nc1nc(NCc2ccccc2)c2ncn(C(C)C)c2n1,,12.6 µM (active)
